The text below walks through data of PubChem BioAssay (Tox21).

Molecules are shown by their SMILES. Where “and” joins values, the source holds several entries; their conditions need not be identical. Equal values may be shown once. Results filed as inconclusive are left out. The source holds several records for some structures; these can differ, active in one and inactive in another. Calls of active or inactive are those of the source. Unless noted, calls follow the shape of the dose curve; as a rule, active = well fitted curve in the direction sought with a large enough effect in the repeat runs; inconclusive = weak or mixed curves; inactive = no such curve, though single readings can be large; an effect the other way counts as inactive or inconclusive.

Assay [1] concerns the target Progesterone receptor (Homo sapiens) (UniProt P06401). Briefly: qHTS assay to identify small molecule agonists of the progesterone receptor (PR) signaling pathway (AID 1346784; calls by dose curve; also: nearly all actives have a fitted effect of over 30% in size; also: potency is read from the fitted curve at half-maximal effect). The method in brief: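 Using charcoal-stripped serum (2%) to limit endogenous steroids, PR-UAS-bla HEK 293T cells received compounds for 16 hr at 37C after 6 hr plating; beta-lactamase FRET fluorescence was recorded following 2 hr substrate loading at room temperature.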
Background: In qHTS, concentration-response curves come from the screen itself.

Assay [2] has the same target. Briefly: qHTS assay to identify small molecule antagonists of the progesterone receptor (PR) signaling pathway (AID 1346795; active = well fitted inhibition curve with a large enough effect in the signal ratio in the repeat runs, not every such curve was filed as active; the % refers to the signal ratio). Summed up: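 Inhibition of R5020-induced (1 nM final) beta-lactamase reporter signal in PR-UAS-bla HEK293T cells was scored by FRET fluorescence after overnight (16 hr) compound treatment.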
Assay [3] can be described thus: qHTS assay to identify small molecule antagonists of the progesterone receptor (PR) signaling pathway - cell viability counter screen (AID 1346798). Also: series mostly up to about 92 µM; nearly all actives have a fitted effect of over 50% in size. Summed up:
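ATP content as viability readout: CellTiter-Glo luminescence, 30 min room temperature, in PR-UAS-bla HEK293T cells after 16 hr compound/R5020 treatment at 37C and 5% CO2.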

Assay [4] can be described thus: qHTS assay to identify small molecule agonists of the progesterone receptor (PR) signaling pathway - cell viability counter screen (AID 1346799; calls by dose curve; also: nearly all actives have a fitted effect of over 45% in size). Summed up: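 Cytotoxicity in PR-bla HEK293T cells: 16 h compound, 37C; CellTiter-Glo added post-FRET read; luminescence after 30 min RT.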
Assay [5] in a line: qHTS assay to identify small molecule antagonists of the TGF-beta/Smad signaling pathway - cell viability counter screen (AID 1346824). Also: nearly all actives have a fitted effect of over 50% in size. The method in brief:
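Cytotoxicity counter-screen run in the same wells as the beta-lactamase Smad reporter read: CellTiter-Glo luminescence after 30 min at room temperature. HEK 293T SBE-bla cells had 5 hr compound exposure at 37 C with TGF-beta1 (0.25 ng/mL stock).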

Assay [6] can be described thus: qHTS assay to identify small molecule agonists of the TGF-beta/Smad signaling pathway - cell viability counter screen (AID 1346829). Also: top concentration of the series differs between compounds; nearly all actives have a fitted effect of over 45% in size. The method in brief: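 Cytotoxicity counter screen: CellTiter-Glo luminescence (30 min, room temperature) measured in the SBE-bla HEK 293T reporter wells after 5 hr compound treatment at 37 C and the 2 hr substrate step.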
Assay [7] is described as follows: qHTS assay to identify small molecule agonists of the TGF-beta/Smad signaling pathway (AID 1346859; active = well fitted activation curve with a large enough effect in the signal ratio in the repeat runs, not every such curve was filed as active; the % refers to the signal ratio; also: series mostly up to about 77 µM). The method in brief: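 Stable Smad binding element-beta-lactamase HEK 293T cells; 5 hr compound exposure at 37 C under 5% CO2; 2 hr room-temperature substrate step; fluorescence excited at 405 nm, collected at 460 nm and 530 nm.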
Assay [8] deals with Thyrotropin-releasing hormone receptor (Homo sapiens) (UniProt P34981). Nature of the assay: qHTS assay to identify small molecule antagonists of the thyrotropin-releasing hormone receptor (TRHR) signaling pathway (AID 1346877; active = well fitted inhibition curve with a large enough effect in the repeat runs, not every such curve was filed as active; also: series mostly up to about 51 µM). Summed up:
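Screening used HEK293 cells engineered with TRHR, with a brief 5 min room-temperature compound exposure preceding addition of TRH to 1 nM. The read-out was kinetic calcium-dye fluorescence, concentration-response from 15 doses in triplicate.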

For assay [9] the target is unchanged. Nature of the assay: qHTS assay to identify small molecule agonists of the thyrotropin-releasing hormone receptor (TRHR) signaling pathway (AID 1346891; calls by dose curve;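 also: HEK293 cells expressing TRHR with calcium dye readout; series mostly up to about 58 µM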). The method in brief: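 In 1536-format, 1500 TRHR-Hek293 cells per well grew 18 h, took up calcium dye for 2 h at 37 °C, received compound, and were read kinetically; 15-point titrations, triplicates.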
The nature of assay [10]: Human pregnane X receptor (PXR) small molecule agonists, qHTS cell viability counter screen (AID 1346977). Also: nearly all actives have a fitted effect of over 50% in size. Also: potency is read from the fitted curve at half-maximal effect. The method in brief: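 Readout is CellTiter-Fluor fluorescence from PXR-Luc HepG2 cells. Plated cells rested 5hr, then were treated with compounds for 24hr at 37C and 5% CO2, with reagent present during the last hour.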
% is scaled to controls: 0 for no effect and ±100 for the full control effect.

Chain of Progesterone receptor (Homo sapiens) (P06401 whole entry, looked up): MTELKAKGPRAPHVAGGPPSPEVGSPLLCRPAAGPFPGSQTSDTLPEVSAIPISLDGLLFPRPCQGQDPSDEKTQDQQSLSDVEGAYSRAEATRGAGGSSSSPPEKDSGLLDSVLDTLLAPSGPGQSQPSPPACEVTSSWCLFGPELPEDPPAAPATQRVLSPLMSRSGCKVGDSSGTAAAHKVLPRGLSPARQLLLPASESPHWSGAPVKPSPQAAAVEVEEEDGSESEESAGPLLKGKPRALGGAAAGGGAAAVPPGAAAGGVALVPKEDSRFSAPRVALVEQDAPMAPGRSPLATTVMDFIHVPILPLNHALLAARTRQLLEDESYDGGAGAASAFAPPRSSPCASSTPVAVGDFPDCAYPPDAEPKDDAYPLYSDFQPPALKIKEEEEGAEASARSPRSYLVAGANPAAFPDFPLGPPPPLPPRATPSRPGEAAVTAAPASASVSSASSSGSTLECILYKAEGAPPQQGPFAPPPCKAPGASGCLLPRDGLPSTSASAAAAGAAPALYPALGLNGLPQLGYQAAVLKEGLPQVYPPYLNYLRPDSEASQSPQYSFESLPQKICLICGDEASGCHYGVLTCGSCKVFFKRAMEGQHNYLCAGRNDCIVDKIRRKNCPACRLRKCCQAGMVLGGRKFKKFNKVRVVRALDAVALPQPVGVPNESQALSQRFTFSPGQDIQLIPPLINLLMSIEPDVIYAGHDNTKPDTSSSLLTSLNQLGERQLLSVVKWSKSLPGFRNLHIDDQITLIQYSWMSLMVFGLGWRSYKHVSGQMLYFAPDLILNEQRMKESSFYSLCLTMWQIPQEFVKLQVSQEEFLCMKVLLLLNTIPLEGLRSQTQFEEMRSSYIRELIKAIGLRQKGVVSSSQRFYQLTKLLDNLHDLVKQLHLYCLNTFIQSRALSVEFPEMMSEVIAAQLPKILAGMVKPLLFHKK
Chain of Thyrotropin-releasing hormone receptor (Homo sapiens) (P34981 whole entry, looked up): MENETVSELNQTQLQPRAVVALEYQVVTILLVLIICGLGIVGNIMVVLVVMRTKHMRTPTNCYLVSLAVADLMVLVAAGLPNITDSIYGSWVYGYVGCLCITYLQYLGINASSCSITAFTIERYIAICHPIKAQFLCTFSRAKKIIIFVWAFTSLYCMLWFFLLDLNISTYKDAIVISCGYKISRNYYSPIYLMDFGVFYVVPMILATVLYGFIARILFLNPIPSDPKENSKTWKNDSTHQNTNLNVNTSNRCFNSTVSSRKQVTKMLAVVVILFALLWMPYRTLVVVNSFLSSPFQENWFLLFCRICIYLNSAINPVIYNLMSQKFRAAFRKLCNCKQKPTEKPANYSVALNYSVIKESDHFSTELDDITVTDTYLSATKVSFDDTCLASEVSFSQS

Take `Clc1cccc2ccccc12`: the Potency entry in assay [1], in assay [2], in [3], in assay [4], in assay [5] and in assay [6] was “inactive” each time. The Potency result in [8], in [9] and in [10] was “inactive” throughout. Further, the molecule was classed as inactive in [7].
As to `CN(N=O)c1ccc([N+](=O)[O-])cc1`, the Potency entry in [1], in assay [2], in assay [3], in assay [4], in [5] and in assay [6] was “inactive” each time. For the same molecule, the Potency result in assay [8], in [9] and in assay [10] was “inactive” throughout. The call in assay [7] was inactive.
`CNC(C)Cc1ccccc1OC` (stereo unspecified): the Potency result in assay [1], in assay [2], in assay [3], in assay [4], in assay [5] and in [6] was “inactive” throughout. Also, the Potency result in assay [8], in assay [9] and in assay [10] was “inactive” throughout. In [7], the call was inactive.
In the case of `C=CC(=O)OCC(C)O` (stereo unspecified), the Potency result in assay [1], in [2], in assay [3], in assay [4], in [5] and in assay [6] was “inactive” each time. Besides, the Potency result in assay [8], in assay [9] and in assay [10] was “inactive” in each case. For the same molecule, in assay [7], the outcome was inactive.
For the molecule `CC1Sc2c(C(=O)O)c(=O)c3cc(F)c(N4CCNCC4)cc3n21` (stereo unspecified), the Potency entry in [1], in [2], in [3], in assay [4], in assay [5] and in assay [6] was “inactive” throughout. Further, the Potency result in assay [8], in [9] and in [10] was “inactive” throughout. For the same molecule, the call in assay [7] was inactive.
As to `COC(=O)C(Cl)C(=O)OC`, the Potency result in [1], in assay [2], in [3], in [4], in assay [5] and in assay [6] was “inactive” in each case. Also, the Potency entry in assay [8], in assay [9] and in assay [10] was “inactive” throughout. For the same molecule, the result in [7] was inactive.
Consider `NNC(=O)c1cccnc1`, for which the Potency result in assay [1], in assay [2], in [3], in assay [4], in [5] and in assay [6] was “inactive” throughout. The Potency result in [8], in assay [9] and in assay [10] was “inactive” throughout. Moreover, the molecule was classed as inactive in [7].
In the case of `O=C(CBr)c1ccccc1`, the Potency result in assay [1], in assay [2], in assay [3], in assay [4], in assay [5] and in [6] was “inactive” each time. In addition, the Potency result in assay [8], in assay [9] and in assay [10] was “inactive” in each case. The call in assay [7] was inactive.
For the molecule `CC(=O)NC1CCSC1=O` (stereo unspecified), the Potency result in [1], in assay [2], in assay [3], in assay [4], in [5] and in [6] was “inactive” throughout. For the same molecule, the Potency result in assay [8], in [9] and in assay [10] was “inactive” each time. For the same molecule, the molecule was called inactive in assay [7].
On to `CC(Cl)C(C)Cl` (stereo unspecified), for which the Potency entry in assay [1], in [2], in assay [3], in assay [4], in assay [5] and in [6] was “inactive” each time. The Potency result in [8], in [9] and in assay [10] was “inactive” throughout. Moreover, the result in assay [7] was inactive.
Turning to `ClCc1cccc(Cl)c1`, the Potency entry in [1], in assay [2], in assay [3], in assay [4], in assay [5] and in assay [6] was “inactive” each time. Also, the Potency result in [8], in assay [9] and in [10] was “inactive” in each case. The call in assay [7] was inactive.
As for `O=C(NC(=O)c1c(F)cccc1F)Nc1ccc(OC(F)(F)C(F)OC(F)(F)F)c(Cl)c1` (stereo unspecified), the Potency result in assay [1], in assay [2], in [3], in assay [4], in [5] and in [6] was “inactive” throughout. Also, the Potency result in assay [8], in assay [9] and in assay [10] was “inactive” each time. In addition, in assay [7], the molecule was called inactive.
`COc1cc(Cl)c(OC)cc1Cl`: the Potency entry in assay [1], in assay [2], in [3], in assay [4], in assay [5] and in assay [6] was “inactive” each time. Moreover, the Potency result in [8], in assay [9] and in assay [10] was “inactive” in each case. In assay [7], the outcome was inactive.
Take `O=Cc1ccc2c(c1)OCO2`: the Potency entry in assay [1], in assay [2], in assay [3], in [4], in assay [5] and in [6] was “inactive” each time. Besides, the Potency result in assay [8], in assay [9] and in assay [10] was “inactive” throughout. Moreover, the molecule was classed as inactive in assay [7].
For `C=CC(=O)OCC(C)C`, the Potency result in [1], in [2], in assay [3], in assay [4], in assay [5] and in assay [6] was “inactive” throughout. Further, the Potency entry in [8], in [9] and in [10] was “inactive” in each case. Besides, the outcome in [7] was inactive.
As to `O=C(O)c1ccccc1C(=O)Nc1cccc2ccccc12`, the Potency entry in assay [1], in assay [2], in assay [3], in [4], in assay [5] and in assay [6] was “inactive” throughout. In addition, the Potency entry in assay [8], in [9] and in [10] was “inactive” in each case. The result in assay [7] was inactive.
Turning to `COc1cc(CC(C)N)cc2c1OCO2` (stereo unspecified), the Potency result in assay [1], in assay [2], in assay [3], in assay [4], in assay [5] and in [6] was “inactive” each time. The Potency entry in [8], in assay [9] and in [10] was “inactive” each time. Moreover, in assay [7], the outcome was inactive.
`CCOP(=O)(OCC)SCCSCC`: the Potency entry in [1], in assay [2], in assay [3], in assay [4], in [5] and in [6] was “inactive” throughout. For the same molecule, the Potency entry in assay [8], in assay [9] and in [10] was “inactive” throughout. Moreover, in [7], the molecule was classed as inactive.
In the case of `NCC(CC(=O)O)c1ccc(Cl)cc1` (stereo unspecified), the activation is 1.24% [at 0.349 µM] (inactive) in assay [1], -0.421% [at 0.29 µM] (inactive) in assay [7] and -0.989% [at 0.218 µM] (inactive) in [9]. The activity change, negative = inhibition in assay [2] was 7.47% [at 0.348 µM] (inactive). For the same molecule, the activity change, negative = cytotoxicity in assay [3] is -8.73% [at 0.348 µM] (inactive); in assay [4], 0.204% [at 0.349 µM] (inactive); in assay [6] it was -5.36% [at 0.29 µM] (inactive); in [10] it was -0.756% [at 0.349 µM] (inactive). Besides, the viability change, negative = cytotoxic in [5] was 2.11% [at 0.29 µM] (inactive). Besides, the activity, negative = inhibition in [8] is 7.63% [at 0.194 µM] (inactive).
Regarding `CCn1cc[n+](C)c1`, the Potency result in assay [1] is “inactive and 15.3 µM (active)”; in assay [10] it was “inactive and 54.5 µM (active)”. Besides, the Potency entry in [2], in assay [3], in assay [4], in [5] and in assay [6] was “inactive” in each case. For the same molecule, the molecule was called inactive in [7].
With `O=C(CBr)OCc1ccccc1`, the Potency result in assay [1], in assay [2], in assay [3], in assay [5], in assay [6] and in assay [8] was “inactive” throughout. For the same molecule, the Potency entry in [9] and in assay [10] was “inactive” in each case. Also, the molecule was classed as inactive in [7].
As for `Cn1sc(Cl)cc1=O`, the Potency result in [1], in [2], in assay [3], in [5], in [6] and in [8] was “inactive” throughout. In addition, the Potency result in assay [9] and in assay [10] was “inactive” each time. The molecule was called inactive in assay [7].
`C#CCOC(C(=O)OCCN(C)C)(c1ccccc1)c1ccccc1`: the Potency entry in [1], in assay [2], in assay [3], in assay [4], in assay [5] and in assay [6] was “inactive” in each case. Further, the Potency result in assay [10] is “inactive”. The outcome in assay [7] was inactive.
Regarding `O=C(O)COc1ccc(Cl)cc1`, the Potency result in assay [1], in assay [2], in assay [3], in [4], in [5] and in assay [6] was “inactive” in each case. Also, the Potency entry in [8], in assay [9] and in assay [10] was “inactive” each time.
As for `C=CC(=O)OCCCCO`, the Potency result in [1], in assay [2], in assay [3], in assay [4], in [5] and in assay [6] was “inactive” in each case. Moreover, the Potency entry in assay [8], in [9] and in [10] was “inactive” in each case.
As to `C[C@H]1CNCCc2ccc(Cl)cc21`, the Potency result in [1], in assay [2], in [3], in assay [5], in assay [6] and in assay [8] was “inactive” each time. Also, the Potency result in assay [9] and in assay [10] was “inactive” throughout. The result in assay [7] was inactive.
